{"source": "the OligoGym collection"}
{"biological_target": "ZNF219", "assay": "pooled miR-30 sensor sort-seq; sequence = guide strand", "conditions": "shRNA"}
{"sequence": "TACTTGAGCGAGCCGGACTGGG", "sensor-assay potency score (higher = more potent)": -1.26}
{"sequence": "TTCCGCAGAAAGGACAATCCTT", "sensor-assay potency score (higher = more potent)": -0.585}
{"sequence": "TTGCCTTTGCAGTAGGGGCAAC", "sensor-assay potency score (higher = more potent)": -1.2}
{"sequence": "TGTAGGTGATACTTGAGCGAGC", "sensor-assay potency score (higher = more potent)": -0.911}
{"sequence": "TGGAGTATCGCTGCAGATCCAG", "sensor-assay potency score (higher = more potent)": -1.26}
{"sequence": "TATCGCTGCAGATCCAGCTCGC", "sensor-assay potency score (higher = more potent)": 0.347}
{"sequence": "TTGAGGTGATGTGCTGAGCGGA", "sensor-assay potency score (higher = more potent)": -0.983}
{"sequence": "TAGTAGCGCGCGCTCTTCCAAC", "sensor-assay potency score (higher = more potent)": -1.67}
{"sequence": "TCGCAGATGCACTTTGAGGTGA", "sensor-assay potency score (higher = more potent)": -0.383}
{"biological_target": "ZNF233", "assay": "pooled miR-30 sensor sort-seq; sequence = guide strand", "conditions": "shRNA"}
{"sequence": "TATCTCATTTTGATTCTTGTGT", "sensor-assay potency score (higher = more potent)": 0.251}
{"sequence": "TATCCTGTCACTTACTTCCCAT", "sensor-assay potency score (higher = more potent)": -0.636}
{"sequence": "TTTAGCAACTTGGACCTCTTGC", "sensor-assay potency score (higher = more potent)": 0.0723}
{"sequence": "ATGTACACAACTTCTCTCCTGG", "sensor-assay potency score (higher = more potent)": -0.0529}
{"sequence": "TTTGCTGACACCTACTCTGATA", "sensor-assay potency score (higher = more potent)": -0.77}
{"sequence": "TCTTGTGTCCTGAACACCCATC", "sensor-assay potency score (higher = more potent)": -0.866}
{"sequence": "TAATCTTACTTCTTGAAGGGTA", "sensor-assay potency score (higher = more potent)": 0.461}
{"sequence": "TTAATTTACTTGTAAATTGTTC", "sensor-assay potency score (higher = more potent)": -0.905}
{"sequence": "TTCTTGTGTCCTGAACACCCAT", "sensor-assay potency score (higher = more potent)": -0.736}
{"sequence": "TATTAGGTCTTGATTACTGGTT", "sensor-assay potency score (higher = more potent)": -0.618}
{"sequence": "TTAATCTTACTTCTTGAAGGGT", "sensor-assay potency score (higher = more potent)": -0.195}
{"sequence": "TTTACTTGTAAATTGTTCCCAT", "sensor-assay potency score (higher = more potent)": 0.845}
